# Assay results as given in PubChem BioAssay (NCATS).
# Values joined by “and” are separate entries in the source; they are usually repeats but may differ in a detail not shown here. Identical values can stand only once. Inconclusive results are not listed. A call without a number means that no potency is given here. Active and inactive are the calls of the source. Unless noted, the call rests on the fitted dose curve; in most records, active means well fitted curve in the direction sought with a large enough effect; inconclusive means small, poorly fitted or top-dose-only effect, or another doubt; inactive means no such curve, though single readings can be large; an effect the other way counts as inactive or inconclusive. Numbered stars: 1 amine (or outer) side, 2 acyl side, 3 side chain; on linkers, the order of the positions; unused ones are H or OH. Bridge positions count the residues as written; N and C are the ends. Square brackets hold non-standard residues; d marks the D form. Peptide text beside a SMILES is read from it. I, II: the chains in the order shown. Actinocin(9to1) = Cc1c2oc3c(C)ccc(C(=O)[*:1])c3nc-2c(C(=O)[*:2])c(N)c1=O; NMeV = CN[C@H](C(=O)O)C(C)C; Sar = CNCC(=O)O
# Legend:
# [1] = S16 Schwann cell viability assay (CellTiter-Glo assay) (AID 624031); further: nearly all actives have a fitted effect of over 70% in size; further: potency means the concentration at half of the fitted maximal effect
# In short: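 Untransfected S16 rat Schwann cells; compound 24 h, 37 °C/5% CO2; CellTiter-Glo ATP luminescence. % activity vs no-cell wells and DMSO controls (0%); concentration-effect curves classed by r2, response magnitude, activity.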
# [2] = S16 Schwann cell PMP22 intronic element beta-lactamase assay (AID 624044; calls by dose curve; further: nearly all actives have a fitted effect of over 15% in size; further: potency means the concentration at half of the fitted maximal effect); conditions: S16 rat Schwann cells, PMP22 element beta-lactamase FRET, 24 h; ratio activity, negative = inhibition: at 38.3 µM (top of the series)
# In short: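 Beta-lactamase reporter under a PMP22 intronic regulatory element in stable S16 rat Schwann cells; 24 h compound exposure. 460 nm blue signal normalized between DMSO (0%) and potassium clavulanate, with 535 nm FRET tracking viability; curves classed by r2 and response.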
# [3] = S16 Schwann cell PMP22 intronic element firefly luciferase assay (AID 624032); further: nearly all actives have a fitted effect of over 30% in size; further: potency means the concentration at half of the fitted maximal effect
# In short: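 Rat S16 Schwann cells stably carrying a PMP22 intronic element-driven Fluc reporter were seeded overnight, then exposed to compounds for 24 h at 37 °C. Luminescence was normalized to PTC124 (positive control) and DMSO (0% activity).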
# [4] = qHTS assay for small molecule activators of the p53 signaling pathway (AID 651743; active means well fitted activation curve with a large enough effect in the signal ratio, not every such curve was filed as active; the % refers to the signal ratio); conditions: HCT-116 p53RE-bla, beta-lactamase FRET ratio, 16 h; activation: stronger effect = higher value
# In short: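 Here HCT-116 cells with an integrated p53-responsive beta-lactamase gene were incubated with compounds (16 hours, 37 C) after a 5-hour plating period; beta-lactamase activity was detected as fluorescence intensity via B/G FRET substrate.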
# [5] = qHTS assay for small molecule agonists of the antioxidant response element (ARE) signaling pathway (AID 651741; active means well fitted activation curve with a large enough effect in the signal ratio; the % refers to the signal ratio; further: potency means the concentration at half of the fitted maximal effect)
# In short: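 Beta-lactamase reporter expression driven by the antioxidant response element in HepG2 cells was detected by fluorescence with LiveBLAzer B/G FRET substrate (2 h, room temperature) following 16 h compound treatment at 37 C.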
# [6] = qHTS assay for small molecule activators of the nuclear factor-kappa B (NF-kB) signaling pathway (AID 651749; active means well fitted activation curve with a large enough effect in the signal ratio; the % refers to the signal ratio); conditions: NF-kB-bla ME-180 cells, beta-lactamase FRET ratio, 16 h; stronger effect = higher value
# In short: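 Beta-lactamase reporter expression, controlled by NF-kB response elements in ME-180 cells, was quantified fluorometrically via FRET disruption; cells at 2,000/well had been incubated with 23 nL test compound for 16 hr.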
# [7] = qHTS assay for small molecule disruptors of the mitochondrial membrane potential - 1 hr assay (AID 651754; calls by dose curve; further: nearly all actives have a fitted effect of over 35% in size; further: potency means the concentration at half of the fitted maximal effect)
# In short: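 In this qHTS format, a 1 hr compound treatment of HepG2 cells precedes Mito-MPS staining, and membrane potential is judged from aggregate (red) against monomer (green) fluorescence intensity.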
# [8] = target: Glutaminase kidney isoform, mitochondrial (Homo sapiens) (UniProt O94925); assay: qHTS for Inhibitors of Glutaminase (GLS): LOPAC Validation (AID 624146); further: nearly all actives have a fitted effect of over 60% in size; further: potency means the concentration at half of the fitted maximal effect
# In short: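 Coupled fluorescence readout: glutamate oxidase/HRP/Amplex Red detect glutamate formed by hKGA from L-glutamine (1 mM solution added). Buffer 45 mM KH2PO4 pH 8.2, 0.02% Tween-20; reads at t0 and 30 min RT.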
# [9] = qHTS of Trypanosoma Brucei Inhibitors: LOPAC Validation (AID 624147)
# In short: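 Luminescence from Kinase-Glo Plus, added after a 45-minute room-temperature reaction, served as the end-point read-out. The enzyme and substrate were preincubated with compound before ADP (130 uM final) initiated turnover. Concentration-effect curves came from normalized qHTS data.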
# [10] = target: Glucagon-like peptide 1 receptor (Homo sapiens) (UniProt P43220); assay: qHTS of GLP-1 Receptor Agonists: LOPAC Validation (AID 624148);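 further: higher luminescence signal means agonism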
# In short: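 HEK293 cells stably co-expressing a cAMP-responsive luciferase reporter and a hypersensitive GLP-1R were plated 12 h at 37 °C and exposed to compounds for 4-6 hr at 37 °C, 5% CO2. Luminescence was read 12 min after adding detection reagent.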
# [11] = qHTS of Nrf2 Activators: LOPAC Validation (AID 624149)
# In short: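 Following overnight seeding in 5% FBS OPTI-MEM, AREc32_Fluc cells receive compounds for a 24 hr incubation at 37 deg C with 5% CO2. Steady-Glo is added, and after 30 min at RT luminescence is recorded.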
# [12] = HTS Assay for Allosteric Antagonists of the Human D2 Dopamine Receptor: Hit Validation in HTRF (AID 624455);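 further: stable D1 dopamine receptor cell line scored for blocking the D1 response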
# In short: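 Validation of hits used D1 receptor stably expressed in cells with HTRF detection of response inhibition; origin screen measured calcium flux following EC80 dopamine in a force-coupled, inducible Hek293 Trex D2 cell line.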
# [13] = qHTS Assay for Identification of Small Molecule Antagonists for NFkB Signaling Pathway. (AID 624479; calls by dose curve;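 further: pathway stimulated with TNF alpha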; further: potency means the concentration at half of the fitted maximal effect)
# [14] = Cell Proliferation Assay against the HBL1 Cell Line (AID 651646); conditions: HBL1 DLBCL cells; at 92.2 µM (top of the series) unless noted;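 further: cells exposed to compound for 48 h before reading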
# In short: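 After a 48 h incubation of 500 HBL1 cells/well in phenol red-free RPMI plus 5% FBS, relative luciferase units from CellTiter-Glo gave percent activity against DMSO and 9.2 uM bortezomib (final) controls.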
# [15] = Cell Proliferation Assay against the TMD8 Cell Line (Caspase readout at 16 hrs) (AID 651712); conditions: TMD8 lymphoma cells, caspase activation luminescence; further: potency means the concentration at half of the fitted maximal effect
# In short: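 16 h, 37 °C, TMD8 (500 cells/well), RPMI/5% FBS no phenol red; Caspase-Glo 3/7, 15 min RT, luminescence; %act: DMSO 0, bortezomib 9.2 uM final 100.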
# [16] = Cell Proliferation Assay against the TMD8 Cell Line (Caspase readout at 8 hrs) (AID 651713); further: potency means the concentration at half of the fitted maximal effect
# In short: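 Luminescent caspase 3/7 assay; TMD8 cells, 8 h treatment at 37C, 5% CO2. Normalisation: DMSO 0%, 9.2 uM bortezomib 100%.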
# Chain of Glucagon-like peptide 1 receptor (Homo sapiens) (P43220 whole entry, looked up): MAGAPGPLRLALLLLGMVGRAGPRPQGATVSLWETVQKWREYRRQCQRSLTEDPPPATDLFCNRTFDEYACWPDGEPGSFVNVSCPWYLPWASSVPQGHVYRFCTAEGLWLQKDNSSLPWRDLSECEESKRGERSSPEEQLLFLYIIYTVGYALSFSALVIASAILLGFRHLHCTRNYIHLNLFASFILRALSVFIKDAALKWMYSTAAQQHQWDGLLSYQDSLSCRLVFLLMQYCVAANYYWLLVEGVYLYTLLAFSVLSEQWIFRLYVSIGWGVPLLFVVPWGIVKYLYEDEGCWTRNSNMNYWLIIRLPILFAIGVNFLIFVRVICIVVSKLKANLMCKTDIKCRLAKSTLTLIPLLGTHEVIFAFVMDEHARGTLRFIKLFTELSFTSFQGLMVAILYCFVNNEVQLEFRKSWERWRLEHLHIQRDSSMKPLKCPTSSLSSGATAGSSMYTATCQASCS
# Chain of Glutaminase kidney isoform, mitochondrial (Homo sapiens) (O94925 whole entry, looked up, canonical isoform): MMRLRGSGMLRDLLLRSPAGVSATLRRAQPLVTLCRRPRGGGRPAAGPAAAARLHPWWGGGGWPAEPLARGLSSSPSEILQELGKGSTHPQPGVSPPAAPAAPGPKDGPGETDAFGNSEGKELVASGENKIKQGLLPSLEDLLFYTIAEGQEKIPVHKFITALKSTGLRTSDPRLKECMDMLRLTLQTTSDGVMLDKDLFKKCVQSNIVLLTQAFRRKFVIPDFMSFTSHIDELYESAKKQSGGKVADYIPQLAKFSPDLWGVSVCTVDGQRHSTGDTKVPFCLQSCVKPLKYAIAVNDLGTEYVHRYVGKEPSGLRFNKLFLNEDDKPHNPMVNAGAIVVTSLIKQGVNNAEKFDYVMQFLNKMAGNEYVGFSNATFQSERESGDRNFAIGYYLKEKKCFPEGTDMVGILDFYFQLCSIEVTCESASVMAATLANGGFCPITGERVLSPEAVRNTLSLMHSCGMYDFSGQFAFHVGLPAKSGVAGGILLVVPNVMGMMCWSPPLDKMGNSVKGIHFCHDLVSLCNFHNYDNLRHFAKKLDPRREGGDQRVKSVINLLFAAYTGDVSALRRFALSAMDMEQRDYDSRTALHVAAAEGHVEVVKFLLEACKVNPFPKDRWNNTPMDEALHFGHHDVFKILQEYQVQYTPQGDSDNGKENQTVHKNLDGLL
smiles,measurement,setting,value
CCOc1ccc2nc3cc(N)ccc3c(N)c2c1,Potency,[1],12.8 µM (active)
same,Potency,[2],inactive
C[C@H]1C[C@H]2[C@@H]3CCC4=CC(=O)C=C[C@]4(C)[C@@]3(Cl)[C@@H](O)C[C@]2(C)[C@@]1(O)C(=O)CO,Potency,[1],inactive
same,Potency,[3],inactive
same,activation,[4],-5.8% (inactive)
O=C(O)CCCCC(=O)O,Potency,[1],inactive
same,Potency,[3],inactive
same,Potency,[5],inactive
same,activation,[4],-1.12% (inactive)
same,activation,[6],1% (inactive)
"Cc1c2oc3c(C)ccc(C(=O)N[C@@H]4C(=O)N[C@H](C(C)C)C(=O)N5CCC[C@H]5C(=O)N(C)CC(=O)N(C)[C@@H](C(C)C)C(=O)O[C@@H]4C)c3nc-2c(C(=O)N[C@@H]2C(=O)N[C@H](C(C)C)C(=O)N3CCC[C@H]3C(=O)N(C)CC(=O)N(C)[C@@H](C(C)C)C(=O)O[C@@H]2C)c(N)c1=O (I: T[dV]P[Sar][NMeV] / II: T[dV]P[Sar][NMeV]; ester I:1-I:C, II:1-II:C; linker I:N-II:N via Actinocin(9to1))",Potency,[1],inactive
same,activation,[4],-13% (inactive)
same,Potency,[7],inactive
CCCCCCCCCCCCCCNCCO,Potency,[1],inactive
same,Potency,[2],inactive
CC1(C)CCC(NC(=O)[C@@H](N)CCC(=O)O)CC1,Potency,[1],inactive
same,Potency,[3],inactive
same,Potency,[8],inactive
same,outcome,[9],inactive
same,outcome,[10],inactive
same,Potency,[11],inactive
same,outcome,[12],inactive
C[C@]12CC[C@@H]3c4ccc(O)cc4CC[C@H]3[C@@H]1CC[C@@H]2O,Potency,[1],inactive
same,Potency,[3],inactive
same,Potency,[8],inactive
same,outcome,[9],inactive
same,outcome,[10],inactive
same,Potency,[11],inactive
same,outcome,[12],inactive
same,activation,[4],8.17% (inactive)
CN(C)/N=N/c1nc[nH]c1C(N)=O,Potency,[1],inactive
same,Potency,[3],inactive
same,Potency,[5],inactive
C#C[C@]1(O)CC[C@H]2[C@@H]3CCc4cc(OC5CCCC5)ccc4[C@H]3CC[C@@]21C,Potency,[1],32.2 µM (active)
same,Potency,[2],inactive
C=CCc1ccc(O)c(OC)c1,Potency,[1],inactive
same,Potency,[5],inactive
same,activation,[4],0.303% (inactive) and -4.38% (inactive)
CC(=O)c1ccc2c(c1)N(CCCN1CCC(CCO)CC1)c1ccccc1S2,Potency,[1],inactive
same,Potency,[2],inactive
COC1=CC(=O)C[C@@H](C)[C@]12Oc1c(Cl)c(OC)cc(OC)c1C2=O,Potency,[1],inactive
same,Potency,[2],inactive
same,activation,[6],-1.44% (inactive)
same,Potency,[7],inactive
CCOC(=O)/C=C(C)/C=C/C=C(C)/C=C/c1c(C)cc(OC)c(C)c1C,Potency,[1],inactive
same,Potency,[2],inactive
CC(=O)Oc1ccc(C(c2ccc(OC(C)=O)cc2)c2ccccn2)cc1,Potency,[1],inactive
same,Potency,[2],inactive
same,activation,[4],13.1% (inactive)
same,Potency,[7],inactive
CCCCCCc1ccc(O)cc1O,Potency,[1],inactive
same,Potency,[3],inactive
same,Potency,[2],inactive
same,Potency,[5],66.8 µM (active)
same,activation,[4],7.68% (inactive) and 3.42% (inactive)
same,Potency,[7],37.6 µM (active)
O=c1ccc2ccccc2o1,Potency,[1],inactive
same,Potency,[3],inactive
same,Potency,[5],501 µM (active)
same,activation,[4],-4.62% (inactive) and -2.73% (inactive) and -3.41% (inactive)
same,activation,[6],-0.596% (inactive) and -0.85% (inactive) and -2.41% (inactive)
C[N+]1(CCCCC[N+]2(C)CCCC2)CCCC1,Potency,[1],inactive
same,Potency,[3],inactive
same,Potency,[8],inactive
same,outcome,[9],inactive
same,outcome,[10],inactive
same,Potency,[11],inactive
same,outcome,[12],inactive
COc1cc(NS(C)(=O)=O)ccc1Nc1c2ccccc2nc2ccccc12,Potency,[1],32.2 µM (active)
same,Potency,[2],7.94 µM (active)
same,Potency,[8],1 µM (active)
same,outcome,[9],inactive
same,outcome,[10],inactive
same,Potency,[11],inactive
same,outcome,[12],inactive
CNCCC=C1c2ccccc2CCc2ccccc21,Potency,[1],10.2 µM (active)
same,Potency,[3],11.4 µM (active)
same,Potency,[8],inactive
same,outcome,[9],inactive
same,outcome,[10],inactive
same,Potency,[11],inactive
same,outcome,[12],inactive
CN1CCC(=C2c3ccccc3Sc3ccccc32)CC1,Potency,[1],28.7 µM (active)
same,Potency,[2],inactive
Nc1ccc(C(=O)O)cc1,Potency,[1],inactive
same,Potency,[3],inactive
same,Potency,[5],inactive
same,activation,[4],-1.83% (inactive)
same,activation,[6],0.93% (inactive)
CCOC(=O)OC(C)OC1=C(C(=O)Nc2ccccn2)N(C)S(=O)(=O)c2ccccc21 (configuration not stated),Potency,[1],inactive
same,Potency,[2],8.91 µM (active)
CC(O)(P(=O)(O)O)P(=O)(O)O,Potency,[1],inactive
same,Potency,[5],inactive
N[C@H](CO)C(=O)O,Potency,[1],inactive
same,Potency,[3],inactive
same,Potency,[8],inactive
same,outcome,[9],inactive
same,outcome,[10],inactive
same,Potency,[11],inactive
same,outcome,[12],inactive
C=C(CC)C(=O)c1ccc(OCC(=O)O)c(Cl)c1Cl,Potency,[1],inactive
same,Potency,[5],2.37 µM (active)
O=C1[C@H]2CCCC[C@H]2C(=O)N1CCCCN1CCN(c2nsc3ccccc23)CC1,Potency,[1],32.2 µM (active)
same,Potency,[2],inactive
COc1cccc2c1C(=O)c1c(O)c3c(c(O)c1C2=O)C[C@@](O)(C(=O)CO)C[C@@H]3O[C@H]1C[C@H](N)[C@H](O)[C@H](C)O1,Potency,[13],6.68 µM (active)
same,"viability, percent of control",[14],20.5% [at 46.1 µM]
same,Potency,[15],0.0372 µM (active)
same,Potency,[16],3.32 µM (active)
Nc1ccn([C@@H]2O[C@H](CO)[C@@H](O)C2(F)F)c(=O)n1,Potency,[13],inactive
same,"viability, percent of control",[14],55.7%
same,Potency,[15],0.0382 µM (active)
COc1cc2c(cc1O)CC[C@@H]1[C@@H]2CC[C@]2(C)[C@@H](O)CC[C@@H]12,Potency,[16],inactive
